Source: PubChem BioAssay AID588519 (ICCB-Longwood Screening Facility, Harvard Medical School, 2011)
Screen size: about 150,000 compounds; about 1,000 (0.67%) were called active. No stated cut-off is given here; in the data, active means % elongation below about 90%; inactive means the rest, inconclusive results apart. The entries come from a sample that favours actives as a whole.

Target: Genome polyprotein (Poliovirus type 1 (strain Mahoney)) (UniProt P03300)
Assay: poliovirus RdRp elongation inhibitors, primary screen, biochemical, fluorescence polarization, total intensity (AID 588519); on z-score: compound at 16.7 µg/mL
Conditions: poliovirus polymerase elongation, stronger effect = lower value; for % elongation: compound at 16.7 µg/mL; for z-score: measured here: FP z-score
[1] = measured here: total intensity read-out

Sequence of Genome polyprotein (Poliovirus type 1 (strain Mahoney)) (P03300 1749-2209 limits assumed): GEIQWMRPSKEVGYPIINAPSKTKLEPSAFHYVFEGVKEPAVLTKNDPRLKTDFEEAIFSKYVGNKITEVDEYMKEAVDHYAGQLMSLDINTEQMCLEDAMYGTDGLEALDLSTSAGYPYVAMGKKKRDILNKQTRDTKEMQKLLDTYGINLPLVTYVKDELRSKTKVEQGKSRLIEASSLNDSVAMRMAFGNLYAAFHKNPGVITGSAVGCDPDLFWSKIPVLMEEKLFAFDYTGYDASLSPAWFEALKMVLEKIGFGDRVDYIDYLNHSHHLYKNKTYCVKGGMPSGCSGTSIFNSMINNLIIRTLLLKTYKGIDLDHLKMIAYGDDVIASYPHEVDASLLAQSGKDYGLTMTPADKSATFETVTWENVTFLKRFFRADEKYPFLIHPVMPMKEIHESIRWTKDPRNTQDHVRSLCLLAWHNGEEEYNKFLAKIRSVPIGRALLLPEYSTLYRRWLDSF

Compound | % elongation | z-score | % elongation [1]
O=C(O)/C=C/c1ccc2c(c1)OCCO2 | 102% (inactive) | 0.1 | 99%
Cc1[nH]nc2c1C1C(C2)C1(C)C (configuration not stated) | 76% (active) | -7.4 | 105%
CCOc1ccccc1N(CC(=O)NC)S(C)(=O)=O | 102% (inactive) | 0.4 | 103%
C=CCn1c(SCC#N)nc2c(c1=O)C1(CCCCC1)Cc1ccccc1-2 | 102% (inactive) | 0.1 | 103%
Cc1c(NC(=O)Cc2ccc(S(=O)(=O)N3CCCCC3)cc2)c(=O)n(-c2ccccc2)n1C | 102% (inactive) | -0.1 | 108%
O=C(CN1C(=O)c2ccccc2C1=O)NN1C(=O)CSC1=S | 97% (inactive) | -0.8 | 106%
CCOc1ccc(NC(=O)c2c(NC(=O)Cc3ccccc3)sc3c2CCC(C)C3)cc1 (configuration not stated) | 83% (active) | -3.6 | 84%
NC(=S)N1CCCCC1 | 99% (inactive) | -0.1 | 100%
CCOC(=O)C1(C2(O)C(=O)c3ccccc3C2=O)CCCC1=O (configuration not stated) | 75% (active) | -3.1 | 72%
COC(=O)Cc1cnc(NC(=O)CSc2nc(C(C)C)cc(=O)[nH]2)s1 | 102% (inactive) | 0.3 | 100%
CC(=O)Oc1c[n+]([O-])n(-c2ccccc2)n1 | 97% (inactive) | -0.6 | 100%
CC(C)(C)NC(=O)C1N(C2CC2)C(=O)C2C(C(=O)NCc3ccccc3)C3C=CC21O3 (configuration not stated) | 103% (inactive) | 0.3 | 104%
CC(c1ccccc1)n1c(N)c(C#N)c2nc3ccccc3nc21 (configuration not stated) | 97% (inactive) | -1.4 | 106%
C=C(C)CNC(=S)N1CCNCC1 | 99% (inactive) | 0.1 | 105%
O=C(Nc1cccnc1)C(=O)c1c(O)[nH]c2ccccc12 | 101% (inactive) | -0.1 | 105%
O=C(Nc1ccc(Cl)cc1Cl)C1CC(=O)N(C2CCCCC2)C1 (configuration not stated) | 105% (inactive) | 0.2 | 102%
Cc1ccc(S(=O)(=O)c2no[n+]([O-])c2S(=O)(=O)c2ccc(C)cc2)cc1 | 79% (active) | -2.2 | 69%
CCN(CC)S(=O)(=O)c1cc(C(=O)N2CCN(Cc3ccc4c(c3)OCO4)CC2)ccc1Cl | 109% (inactive) | 0.8 | 109%
Oc1c(C(c2cccnc2)N2CCOCC2)ccc2cccnc12 (configuration not stated) | 85% (inactive) | -2.9 | 110%
CC[n+]1c(C)n(-c2ccccc2)c2ccc(N)cc21 | 102% (inactive) | 0.2 | 106%

Compound | % elongation | z-score | % elongation [1]
COC(=O)c1ccccc1NC(=O)C1CC(c2cccc(Br)c2)=NO1 (configuration not stated) | 104% (inactive) | 0.6 | 106%
Cc1ccc(-n2c(C)cc(C(=O)CN3CC(C)OC(C)C3)c2C)cc1 (configuration not stated) | 100% (inactive) | -0.2 | 99%
CC(C)OC(=O)C(C)n1cnc2sc(-c3ccccc3)cc2c1=O (configuration not stated) | 104% (inactive) | 0 | 105%
Cc1ccc2nc(Nc3ccccc3)cc(C)c2c1 | 110% (inactive) | 0.8 | 111%
Cc1ccc2[nH]c(=O)c(CNCCCN(C)C)cc2c1 | 100% (inactive) | -0.2 | 102%
CCOC(=O)c1c(NC(=O)c2cc(-c3ccc(Cl)cc3)on2)sc2c1CCCC2 | 84% (active) | -3 | 85%
CCn1c(=O)c(=O)n(CC)c2cc(N3CCCCC3)c(NC(=O)c3ccc(Cl)cc3)cc21 | 90% (active) | -4.3 | 85%
COC(=O)COc1ccc(CSc2nc3ccccc3c(=O)n2C)cc1 | 100% (inactive) | -0.3 | 95%
O=C(CNc1ccccc1N1CCCCC1)N1CCc2ccccc21 | 102% (inactive) | 0.1 | 94%
COC(=O)C1CCN(S(=O)(=O)c2ccc(Cl)cc2)CC1 | 103% (inactive) | 0.2 | 102%
COc1ccc(O)c(C(=O)c2cnn(C(=O)c3ccc4c(=O)n5c(nc4c3)CCC5)c2)c1 | 104% (inactive) | 0.1 | 108%
CCCN(Cc1nc2cc(Cl)ccc2c(=O)[nH]1)C(=S)NC | 99% (inactive) | -0.3 | 99%
CCOC(=O)c1c(NC(=O)Cc2coc3ccc(CC)cc23)sc2c1CCC2 | -3% (active) | -8.5 | 25%
O=C1S/C(=C/c2cc3c(cc2Cl)OCO3)C(=O)N1c1ccccc1 | 100% (inactive) | -0.4 | 103%
c1ccc2cc3cnccc3cc2c1 | 100% (inactive) | -0.3 | 102%
CN(C)C(=O)CCSc1nc2cc(Cl)ccc2o1 | 103% (inactive) | 0.3 | 102%
O=C1CCC(=O)N1OCC1CCCN2CCCCC12 (configuration not stated) | 104% (inactive) | 0.1 | 108%
O=C(NCc1ccco1)c1cc(Cl)cc(Cl)c1 | 99% (inactive) | -0.7 | 104%
O=C(NC1CCCCC1)c1ccc(-n2ccc3ccccc32)s1 | 100% (inactive) | -0.2 | 101%
